Test results published in PubChem BioAssay AID1159580 (chemical genetic matrix, 2015).
Hit rate of the full screen: of about 5,500 compounds, about 2,000 (36%) were called active. About 18% were inconclusive and are not listed. Cut-off read from the data, not from the text of the source: active = normalized growth mostly below about 0.91 (no sharp cut-off); inconclusive = no clear call, values can overlap the other calls; inactive = mostly above about 0.92. The list shows a part of the results.

Assay: chemical genetic growth profiling, strain panel (AID 1159580);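 note: tested at 20 µM; growth read once vehicle control cultures reached saturation at 30 °C; 1 = growth at the plate median or of vehicle wells; lower values mean less growth of the strain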
Conditions: growth OD

Measured: normalized growth

CC(=O)OCC1=C(C(=O)O)N2C(=O)[C@@H](NC(=O)CCCC(N)C(=O)O)C2SC1 (some centres not stated)
inactive: S. cerevisiae deletion strains, locus YJR075W, strain HOC1, active compounds read low 1.05 | S. cerevisiae deletion strains, locus YKL009W, strain mrt4, active compounds read low 0.996 | S. cerevisiae deletion strains, locus YKL068W, active compounds read low 1 | S. cerevisiae deletion strains, locus YKL085W, strain MDH1 (second series), active compounds read low 0.995 | S. cerevisiae deletion strains, locus YKL085W, strain MDH1, active compounds read low 0.995 | S. cerevisiae deletion strains, locus YKL160W, strain elf1, active compounds read low 0.998 | S. cerevisiae deletion strains, locus YKL190W, strain CNB1, active compounds read low 1.01 | S. cerevisiae deletion strains, locus YKR001C, strain vps1, active compounds read low 1.03 | S. cerevisiae deletion strains, locus YKR026C, strain gcn3, active compounds read low 0.969 | S. cerevisiae deletion strains, locus YKR091W, strain srl3, active compounds read low 0.999 | S. cerevisiae deletion strains, locus YLL001W, strain dnm1, active compounds read low 0.973 | S. cerevisiae deletion strains, locus YLL026W, active compounds read low 0.996 | S. cerevisiae deletion strains, locus YLL041C, strain sdh2, active compounds read low 0.993 | S. cerevisiae deletion strains, locus YLR027C, strain aat2, active compounds read low 0.998 | S. cerevisiae deletion strains, locus YLR039C, strain RIC1, active compounds read low 1.02 | S. cerevisiae deletion strains, locus YLR058C, strain SHM2, active compounds read low 1.02 | S. cerevisiae deletion strains, locus YLR102C, strain apc9, active compounds read low 0.997 | S. cerevisiae deletion strains, locus YLR113W, strain HOG1, active compounds read low 1.01 | S. cerevisiae deletion strains, locus YLR221C, strain rsa3, active compounds read low 0.994 | S. cerevisiae deletion strains, locus YLR258W, strain gsy2, active compounds read low 1.02 | S. cerevisiae deletion strains, locus YLR262C, strain YPT6 (second series), active compounds read low 0.978 | S. cerevisiae deletion strains, locus YLR262C, strain YPT6, active compounds read low 1.02 | S. cerevisiae deletion strains, locus YLR268W, strain sec22, active compounds read low 1.01 | S. cerevisiae deletion strains, locus YLR320W, strain mms22, active compounds read low 1.01 | S. cerevisiae deletion strains, locus YLR330W, strain CHS5, active compounds read low 1.01 | S. cerevisiae deletion strains, locus YLR342W, strain FKS1 (second series), active compounds read low 1.04 | S. cerevisiae deletion strains, locus YLR342W, strain FKS1, active compounds read low 1.01 | S. cerevisiae deletion strains, locus YLR357W, strain rsc2, active compounds read low 0.99 | S. cerevisiae deletion strains, locus YLR370C, strain arc18, active compounds read low 1.01 | S. cerevisiae deletion strains, locus YLR371W, strain rom2, active compounds read low 1.01 | S. cerevisiae deletion strains, locus YLR384C, strain iki3, active compounds read low 0.994 | S. cerevisiae deletion strains, locus YLR418C, strain cdc73, active compounds read low 1 | S. cerevisiae deletion strains, locus YML016C, strain PPZ1, active compounds read low 1.01 | S. cerevisiae deletion strains, locus YML032C, strain rad52, active compounds read low 1.02 | S. cerevisiae deletion strains, locus YML120C, strain ndi1, active compounds read low 0.996 | S. cerevisiae deletion strains, locus YML124C, strain tub3, active compounds read low 1 | S. cerevisiae deletion strains, locus YMR058W, strain fet3, active compounds read low 0.994 | S. cerevisiae deletion strains, locus YMR078C, strain ctf18, active compounds read low 1 | S. cerevisiae deletion strains, locus YMR125W, strain sto1, active compounds read low 0.996 | S. cerevisiae deletion strains, locus YMR129W, active compounds read low 0.988 | S. cerevisiae deletion strains, locus YMR205C, strain PFK2, active compounds read low 1.02 | S. cerevisiae deletion strains, locus YMR223W, strain ubp8, active compounds read low 1.04 | S. cerevisiae deletion strains, locus YMR231W, strain pep5, active compounds read low 0.988 | S. cerevisiae deletion strains, locus YMR263W, strain SAP30, active compounds read low 1.04 | S. cerevisiae deletion strains, locus YMR307W, strain GAS1, active compounds read low 0.987 | S. cerevisiae deletion strains, locus YNL067W, strain RPL9B, active compounds read low 1.01 | S. cerevisiae deletion strains, locus YNL071W, strain lat1, active compounds read low 1.01 | S. cerevisiae deletion strains, locus YNL128W, strain TEP1, active compounds read low 1.01 | S. cerevisiae deletion strains, locus YNL153C, strain GIM3, active compounds read low 1.03 | S. cerevisiae deletion strains, locus YNL183C, strain NPR1, active compounds read low 0.946 | S. cerevisiae deletion strains, locus YNL209W, strain ssb2, active compounds read low 0.998 | S. cerevisiae deletion strains, locus YNL233W, strain BNI4, active compounds read low 1.02 | S. cerevisiae deletion strains, locus YNL248C, strain rpa49, active compounds read low 0.996 | S. cerevisiae deletion strains, locus YNL250W, strain rad50, active compounds read low 1 | S. cerevisiae deletion strains, locus YNL271C, strain bni1, active compounds read low 0.998 | S. cerevisiae deletion strains, locus YNL298W, strain CLA4, active compounds read low 1.02 | S. cerevisiae deletion strains, locus YNL307C, strain MCK1, active compounds read low 1.01 | S. cerevisiae deletion strains, locus YNL322C, strain KRE1 (second series), active compounds read low 0.99 | S. cerevisiae deletion strains, locus YNL322C, strain KRE1, active compounds read low 1.01 | S. cerevisiae deletion strains, locus YNR049C, strain mso1, active compounds read low 0.996 | S. cerevisiae deletion strains, locus YNR052C, strain pop2, active compounds read low 1.02 | S. cerevisiae deletion strains, locus YOL006C, strain TOP1, active compounds read low 1 | S. cerevisiae deletion strains, locus YOL012C, strain htz1 0.841 | S. cerevisiae deletion strains, locus YOL147C, strain pex11, active compounds read low 0.997 | S. cerevisiae deletion strains, locus YOR001W, strain rrp6, active compounds read low 0.998 | S. cerevisiae deletion strains, locus YOR061W, strain CKA2, active compounds read low 1.01 | S. cerevisiae deletion strains, locus YOR069W, strain VPS5, active compounds read low 1 | S. cerevisiae deletion strains, locus YOR070C, strain gyp1, active compounds read low 0.995 | S. cerevisiae deletion strains, locus YOR080W, strain dia2, active compounds read low 1 | S. cerevisiae deletion strains, locus YOR083W, strain WHI5, active compounds read low 0.993 | S. cerevisiae deletion strains, locus YOR106W, strain vam3, active compounds read low 0.999 | S. cerevisiae deletion strains, locus YOR136W, strain idh2, active compounds read low 1 | S. cerevisiae deletion strains, locus YOR144C, strain elg1, active compounds read low 0.99 | S. cerevisiae deletion strains, locus YOR184W, strain ser1, active compounds read low 1.02 | S. cerevisiae deletion strains, locus YOR231W, strain MKK1, active compounds read low 1 | S. cerevisiae deletion strains, locus YOR265W, strain rbl2, active compounds read low 0.993 | S. cerevisiae deletion strains, locus YOR270C, strain vph1, active compounds read low 1.08 | S. cerevisiae deletion strains, locus YOR290C, strain snf2, active compounds read low 0.973 | S. cerevisiae deletion strains, locus YOR316C, strain cot1, active compounds read low 0.994 | S. cerevisiae deletion strains, locus YPL051W, strain arl3, active compounds read low 0.99 | S. cerevisiae deletion strains, locus YPL055C, strain LGE1, active compounds read low 1.03 | S. cerevisiae deletion strains, locus YPL078C, strain atp4, active compounds read low 0.994 | S. cerevisiae deletion strains, locus YPL106C, strain sse1, active compounds read low 0.981 | S. cerevisiae deletion strains, locus YPL240C, strain hsp82, active compounds read low 1.01 | S. cerevisiae deletion strains, locus YPL241C, strain CIN2, active compounds read low 1.01 | S. cerevisiae deletion strains, locus YPL256C, strain CLN2, active compounds read low 0.967 | S. cerevisiae deletion strains, locus YPR119W, strain clb2, active compounds read low 1 | S. cerevisiae deletion strains, locus YPR141C, strain kar3, active compounds read low 1 | S. cerevisiae deletion strains, locus YPR163C, strain tif3, active compounds read low 1 | S. cerevisiae deletion strains, locus YPR167C, strain met16, active compounds read low 1 | S. cerevisiae deletion strains, strain wtn01, active compounds read low 1 | S. cerevisiae strains, strain wild type, active compounds read low 1.02
